Test results taken from PubChem BioAssay (NCI).
Compounds without any hit were thinned out: in the full panel of roughly 79,000, 15% have a hit. No stated cut-off is given here; in the data, active means growth inhibition above about 70%; inactive means the rest.

Columns and labels:
[1] = NCI Yeast Anticancer Drug Screen. Data for the rad50 strain (AID 155);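 further: 0% = growth of vehicle-only cultures of the same strain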; conditions: S. cerevisiae rad50 strain growth inhibition; at 50.0 µM; stronger effect = higher value
Method in brief: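 Inhibition values express reduced yeast growth in compound-treated cultures relative to vehicle-treated controls.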

[2] = NCI Yeast Anticancer Drug Screen. Data for the mec2-1 strain (AID 157); conditions: S. cerevisiae mec2-1 strain, at 50.0 µM, stronger effect = higher value
Method in brief: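 Cells of the genetically defined mec2-1 yeast strain are incubated with test compound. Inhibition of growth is calculated against vehicle-treated controls.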

[3] = NCI Yeast Anticancer Drug Screen. Data for the sgs1 mgt1 strain (AID 161);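 further: 0% = growth of cultures given vehicle only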; conditions: S. cerevisiae sgs1 mgt1 strain, at 50.0 µM, stronger effect = higher value
Method in brief: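 Genetically altered yeast, compound exposure, growth inhibition relative to vehicle.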

[4] = NCI Yeast Anticancer Drug Screen. Data for the cln2 rad14 strain (AID 165);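 further: 0% = growth equal to vehicle treated cultures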; conditions: S. cerevisiae cln2 rad14 strain, at 50.0 µM, stronger effect = higher value
Method in brief: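 The screen exposed genetically defined yeast (cln2 rad14) to test compounds and scored growth inhibition relative to vehicle-treated controls.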

[5] = NCI Yeast Anticancer Drug Screen. Data for the bub3 strain (AID 167); conditions: S. cerevisiae bub3 mutant strain, at 50.0 µM, stronger effect = higher value
Method in brief: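 Steps: expose the mutant yeast strain to compound; grow alongside vehicle-treated cultures; measure growth; express inhibition against the vehicle cultures.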

[6] = NCI Yeast Anticancer Drug Screen. Data for the mlh1 rad18 strain (AID 175); conditions: S. cerevisiae mlh1 rad18 strain growth inhibition; at 50.0 µM; stronger effect = higher value
Method in brief: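 Compound-treated yeast growth, normalised to vehicle controls. Strain bears defined DNA repair mutations.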

Measured: growth inhibition

CC(=O)C(N=Nc1ccc(S(=O)(=O)NC2NCCC(C)N2)cc1)C(=O)Nc1ccccc1C (configuration not stated)
inactive: [1] 55.1% | [2] 15.8% | [3] 48% | [4] 25.6% | [5] 0.7% | [6] 42.5%

COc1cc(OC)c(C2CC(C)(O)Oc3cc4c(cc32)OCO4)c(OC)c1 (configuration not stated)
inactive: [1] 17.4% | [2] 3.8% | [3] 26.9% | [4] 3.9% | [5] 22.1% | [6] 11.8%

CCOC(=O)C(CNCc1ccccc1)C1CCCCC1 (configuration not stated)
inactive: [1] 8.65% | [2] 1.65% | [3] 18.2% | [4] -0.7% | [5] 5.85% | [6] 16.1%

O=C(N/N=C\c1cccnc1)Nc1ccc(N=Nc2ccccc2)cc1
inactive: [1] 12% | [2] 12.5% | [3] -1.9% | [4] -9.2% | [5] 11.9% | [6] 23.1%

Cc1ccc(C(=O)C[n+]2ccccc2)c(O)c1
inactive: [1] -5.45% | [2] -9.9% | [3] 8.85% | [4] -38% | [5] 4.65% | [6] 14.1%

CC(=O)Oc1ccc[nH]c1=O
inactive: [1] 5.25% | [2] -22.1% | [3] 0.9% | [4] 24.6% | [5] 14.3% | [6] 2.4%

CC(C)(C)SCC(=O)O
inactive: [1] -21.6% | [2] -19.6% | [3] -24.8% | [4] 19.5% | [5] 6.75% | [6] 1.55%

CCC1c2ccccc2[C@H]2C(c3ccccc3)=NN(c3ccccc3)[C@H]2N1CC (some centres not stated)
inactive: [1] 26.6% | [2] -5.05% | [3] -0.7% | [4] -2.9% | [5] 1.5% | [6] 40.5%

COc1ccc(C[C@@H]2Cc3cc(OC)c(OC)cc3CN2C)cc1
inactive: [1] 27.4% | [2] 4.6% | [3] 19.6% | [4] 5.65% | [5] 10.9% | [6] 21.4%

O=C(O)c1c(Cl)c(Cl)c(Cl)c(Cl)c1C(=O)Nc1ccccc1F
inactive: [1] -3.8% | [2] -19.2% | [3] 14.3% | [4] -118% | [5] 1.5% | [6] 0.6%

Cc1ccc2c(c1)C(=Nc1ccc(Cl)cc1)C(=O)N2
inactive: [1] -1.6% | [2] 1.7% | [3] 1.75% | [4] -0.55% | [5] 18.9% | [6] 13.1%

N#Cc1ccc(NN=NCCCCCCl)cc1
inactive: [1] 22.7% | [2] -3.2% | [3] 1.25% | [4] 8.5% | [5] 15.8% | [6] 1.55%

CC1CCCN(C(=O)/C=C/c2ccccc2)C1 (configuration not stated)
inactive: [1] 9.25% | [2] -19.2% | [3] -6.45% | [4] -45.8% | [5] 6.3% | [6] -3.8%

CC(C)CCC[C@@H](C)[C@H]1CC[C@H]2[C@@H]3CC[C@H]4C[C@H](N[C@@H]5CC[C@@]6(C)[C@@H](CC[C@@H]7[C@@H]6CC[C@]6(C)[C@@H]([C@H](C)CCCC(C)C)CC[C@@H]76)C5)CC[C@]4(C)[C@H]3CC[C@]12C
inactive: [1] 55.1% | [2] 19.2% | [3] 46.8% | [4] -2.8% | [5] 15.3% | [6] 36.7%

Cc1ccc2ccc(-c3cc4ccccc4s3)nc2c1
inactive: [1] -12.2% | [2] -9.75% | [3] -1.5% | [4] -81.8% | [5] -9.5% | [6] -6.1%

CC(C)CCCC(C)C1CCC2C3CCC4CC(=O)CCCC4(C)C3CCC12C (configuration not stated)
inactive: [1] 19.8% | [2] 3.35% | [3] 20.7% | [4] 12.2% | [5] 2.1% | [6] 32.5%

NNc1ncnc2c1ncn2Cc1ccccc1
inactive: [1] 1.65% | [2] -3.1% | [3] 1.75% | [4] -2.05% | [5] -22.6% | [6] -14.4%

O=c1[nH]c2cccnc2c(=O)n1O
inactive: [1] -6.5% | [2] -8.7% | [3] -7.35% | [4] -39.8% | [5] 12.2% | [6] -5.5%

O/N=C(/CN1CCOCC1)c1ccccc1
inactive: [1] -7.25% | [2] 7.9% | [3] -0.25% | [4] -20.9% | [5] 8.4% | [6] 0%

COC(=O)NC1CCCCC1
inactive: [1] -2.5% | [2] -13.8% | [3] -4.6% | [4] 20.6% | [5] -8.2% | [6] -6.35%

COC(=O)c1ccccc1NC(=O)Nc1cccc(Cl)c1C
inactive: [1] 13.8% | [2] -2.25% | [3] 25.2% | [4] 12% | [5] 17.6% | [6] 17.4%

COC(=O)/C=C/c1ccccc1
inactive: [1] 17.4% | [2] -14.3% | [3] -15.6% | [4] -1.2% | [5] -27.9% | [6] 19.4%

COc1ccc(C(=O)NNC(=O)c2ccccc2)cc1
inactive: [1] 11.9% | [2] -42.5% | [3] -14.8% | [4] 10.1% | [5] -1.1% | [6] -14.2%

C=CCn1c(NCCN(CC)CC)nc2ccc(Cl)cc2c1=O
inactive: [1] 47% | [2] 6.5% | [3] 31.8% | [4] 0.85% | [5] 11.8% | [6] 19.4%

OCc1ccc(CO)cc1
inactive: [1] 18.4% | [2] 29.6% | [3] -15.6% | [4] -4.2% | [5] 8.65% | [6] 7.2%

CCn1c(C)[n+](CCCOS(=O)(=O)[O-])c2ccccc21
inactive: [1] 2.6% | [2] -19.1% | [3] -14.4% | [4] 4.1% | [5] 4.6% | [6] -6.05%

CC1c2ccccc2Cn2cc3c(c21)C(=O)c1cccc(OP(=O)(O)OCc2ccccc2)c1C3=O (configuration not stated)
inactive: [1] 2.2% | [2] 12.6% | [3] 13.1% | [4] 3.45% | [5] 5.1% | [6] 11.9%

O=C(O)C1Cc2nc[nH]c2CN1CO (configuration not stated)
inactive: [1] 6.1% | [2] -8.8% | [3] -19.8% | [4] 3.95% | [5] 23.7% | [6] 8%

N#CCCN(CCC#N)c1ccc(/C=C2\N=C(c3cc([N+](=O)[O-])ccc3Cl)N(S(=O)(=O)c3ccccc3)C2=O)cc1
inactive: [1] 23.2% | [2] 16.3% | [3] 3.5% | [4] -47.4% | [5] -1.35% | [6] 28.1%

CSc1ncnc2c1ncn2CCC(=O)O
inactive: [1] -33.9% | [2] 11.4% | [3] -42.1% | [4] 8.8% | [5] -13.9% | [6] -19.4%

CS/C(c1ccccc1)=[N+](\[O-])Cc1ccccc1
inactive: [1] 17.6% | [2] 9% | [3] -7.1% | [4] 8.5% | [5] -0.75% | [6] 3.15%

COc1ccc(CNc2ccccc2)cc1
inactive: [1] -2% | [2] 11.8% | [3] 3.65% | [4] 10.6% | [5] -4.05% | [6] -9.4%

CC1(C)N=C(N)N=C(N)N1c1ccc(C(F)(F)F)cc1
inactive: [1] 4.15% | [2] 10.1% | [3] 7.85% | [4] -0.5% | [5] 49% | [6] 29.4%

N#C/C=C\c1ccc(C#N)cc1
inactive: [1] 28.1% | [2] -1.5% | [3] 20.3% | [4] 6.85% | [5] 25.1% | [6] 19.9%

CCCCOc1ccc(Br)cc1
inactive: [1] 12.3% | [2] 5.4% | [3] 7.6% | [4] 8.1% | [5] 3.1% | [6] -15.1%

Cc1ccc(N=Nc2c(O)c(C(=O)O)cc3ccccc23)c(S(=O)(=O)O)c1
inactive: [1] 12.3% | [2] -8.35% | [3] -7.5% | [4] -45.2% | [5] 5.9% | [6] 26.4%

C=C(CC(=O)OCC)C(=O)OCC
inactive: [1] 15.4% | [2] 4.6% | [3] 18.4% | [4] 1.95% | [5] 1.25% | [6] 13.8%

O=C(NNC1=NCCCCN1)Nc1ccc(Cl)cc1
inactive: [1] 20.9% | [2] 6.8% | [3] 26.4% | [4] 7.4% | [5] 16.6% | [6] 5.95%

COc1ccc2[nH]c(Br)c(CCNC(C)=O)c2c1
inactive: [1] -25.6% | [2] -7.4% | [3] -16.9% | [4] 1.9% | [5] -4.55% | [6] -31.9%

Nc1ccc2nc(-c3ccccc3)[nH]c2c1
inactive: [1] -13.8% | [2] -8.65% | [3] -13.3% | [4] 1.55% | [5] 0.6% | [6] -3.8%

COCCOCCOCCOC(C)=O
inactive: [1] 21.6% | [2] 12.4% | [3] 8.3% | [4] 6.2% | [5] -5.3% | [6] -0.65%

O=C1/C(=C/c2ccccc2)CC/C1=C\c1ccccc1
inactive: [1] 5.35% | [2] 17.6% | [3] 31.8% | [4] 20.2% | [5] 19.8% | [6] 3.85%
